{
  "source": "PubChem BioAssay AID504332",
  "about": "(National Center for Advancing Translational Sciences (NCATS), 2011)",
  "note": "Hit rate of the full screen: of about 350,000 compounds, about 31,000 (8.9%) were called active. Roughly 15% stayed inconclusive and do not appear here. The call rests on the fitted dose curve; in most records, active means well fitted inhibition curve with a large enough effect; inconclusive means small, poorly fitted or top-dose-only effect; inactive means no such curve, though single readings can be large or run the other way. The list comes from a sample in which actives are over-represented; it also holds similar structures and randomly drawn compounds. On the % scale 0 is the no-effect control and ±100 the full control effect; potency means the concentration at half of the fitted maximal effect.",
  "data": [
    {"target": "Histone-lysine N-methyltransferase EHMT2 (Homo sapiens) (UniProt Q96KQ7)", "sequence (Q96KQ7 913-1193 limits assumed)": "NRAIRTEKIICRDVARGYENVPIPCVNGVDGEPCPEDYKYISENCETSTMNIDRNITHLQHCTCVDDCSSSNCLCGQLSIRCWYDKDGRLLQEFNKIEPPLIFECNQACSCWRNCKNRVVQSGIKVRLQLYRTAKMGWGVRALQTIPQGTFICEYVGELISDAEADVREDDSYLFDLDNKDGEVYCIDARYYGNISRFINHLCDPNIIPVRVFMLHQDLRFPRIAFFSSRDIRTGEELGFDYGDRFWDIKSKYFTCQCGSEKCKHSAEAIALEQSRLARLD", "assay": "qHTS Assay for Inhibitors of Histone Lysine Methyltransferase G9a; further: nearly all actives have a fitted effect of over 75% in size", "conditions": "G9a H3K9 monomethylation, AlphaScreen, 2 h; series mostly up to 59 µM; activity, negative = inhibition: at the top concentration", "summary_of_the_method": "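Enzyme 20 nM + cpd, 15 min RT; add b-H3K9 pep 500 nM / SAM 20 uM; 2 h RT; anti-H3K9me1 Ab 0.5 ug/mL + SA donor / anti-rabbit acceptor beads 20 ug/mL each, 10 min; AlphaScreen read.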", "values": [
      {"smiles": "O=c1[nH]c(-c2cccs2)nc2ccccc12", "activity, negative = inhibition": "10.3% (inactive)"},
      {"smiles": "CCc1cc(C(c2ccccc2OC)N2CCOCC2)c(NC(=O)c2ccccc2)s1", "note": "(stereo not drawn)", "activity, negative = inhibition": "7.98% [at 0.501 µM] (inactive)"},
      {"smiles": "O=C(Nc1ccc(S(=O)(=O)N2CCCCCC2)cc1)c1c(F)cccc1F", "activity, negative = inhibition": "-5.59% [at 12.7 µM] (inactive)"},
      {"smiles": "Cc1ccc(OCC(=O)Nc2nnc(-c3ccco3)s2)cc1", "activity, negative = inhibition": "-20.3% [at 102 µM] (inactive)"},
      {"smiles": "CCS(=O)(=O)c1ccc(-c2cccc(NC(=O)c3ccc(Br)o3)c2)nn1", "activity, negative = inhibition": "-22.3% [at 102 µM] (inactive)"},
      {"smiles": "Cc1cc(C)c2oc(C(=O)Nc3ccc(S(=O)(=O)N4CCCCCC4)cc3)cc(=O)c2c1", "activity, negative = inhibition": "-2.18% (inactive)"},
      {"smiles": "COc1ccc(-c2nc(S(=O)(=O)c3ccccc3)c(N3CCCCC3)o2)cc1", "activity, negative = inhibition": "-18.6% (inactive)"},
      {"smiles": "Cc1ccc(Cl)cc1NC(=O)CCS(=O)(=O)c1ccc(Br)s1", "activity, negative = inhibition": "-47.7% (inactive)"},
      {"smiles": "O=C(CN1CCN(Cc2ccccc2)CC1)Nc1ccc(F)c(F)c1", "Potency": "7.08 µM (active)"},
      {"smiles": "CCOCCCNC(=O)c1c(NC(=O)c2nc(SC)ncc2Cl)sc2c1CCCC2", "activity, negative = inhibition": "-0.0709% (inactive)"},
      {"smiles": "Cc1ccc(-c2cc(-c3coc4ccccc4c3=O)c3c(n2)-c2cc(Cl)ccc2OC3)cc1", "activity, negative = inhibition": "-32.2% (inactive)"},
      {"smiles": "CCc1ccc(NC2Nc3cc(C)nn3S2)cc1", "note": "(stereo not drawn)", "Potency": "1 µM (active)"},
      {"smiles": "Cc1ccc(NC(=S)N(CCCN2CCC(C)CC2)Cc2ccco2)cc1", "activity, negative = inhibition": "-33.9% [at 102 µM] (inactive)"},
      {"smiles": "CCn1c(=O)c2cc(C(=O)NCCc3ccc(Cl)cc3)sc2c2ccccc21", "activity, negative = inhibition": "-24.9% (inactive)"},
      {"smiles": "CCOc1ccc2nc(N(CCCN(C)C)C(=O)c3ccc(C(=O)c4ccccc4)cc3)sc2c1", "Potency": "44.7 µM (active)"},
      {"smiles": "COc1ccc(Cn2ccc3nc(C)c(C(=O)Nc4ccc(C)c(F)c4)cc3c2=O)cc1", "activity, negative = inhibition": "0.748% (inactive)"},
      {"smiles": "CCNC(=S)NNC(=O)c1ccc2ncccc2c1", "activity, negative = inhibition": "-36.9% [at 102 µM] (inactive)"},
      {"smiles": "CCOc1ccc(CNCCSc2nnnn2C)cc1", "activity, negative = inhibition": "-3.51% (inactive)"},
      {"smiles": "CCOc1ccccc1NC(=O)Cn1c2ncccc2c(=O)n1-c1ccc(C)c(C)c1", "activity, negative = inhibition": "14% (inactive)"},
      {"smiles": "Cc1c(C)c(C)c(S(=O)(=O)NCCc2ccccn2)c(C)c1C", "activity, negative = inhibition": "11% [at 102 µM] (inactive)"},
      {"smiles": "CCCCn1c(N)c(N(CCOC)C(=O)c2sc3ccccc3c2Cl)c(=O)[nH]c1=O", "activity, negative = inhibition": "0.384% [at 0.501 µM] (inactive)"},
      {"smiles": "COC(=O)c1cnn(-c2ccc(C(=O)Nc3ccc(OC(F)(F)F)cc3)cc2)c1N", "activity, negative = inhibition": "5.03% (inactive)"},
      {"smiles": "CC(=O)Nc1ccc(S(=O)(=O)N2CCN(c3ccccc3)CC2)cc1", "activity, negative = inhibition": "1.17% (inactive)"},
      {"smiles": "CCN(CC(=O)Nc1c(F)cccc1F)C(=O)c1ccc(S(=O)(=O)N2CCCCC2)cc1", "activity, negative = inhibition": "0.134% [at 12.7 µM] (inactive)"},
      {"smiles": "COc1ccc(/C=C2\\SC(=S)N(CCC(=O)Nc3cccc(C(=O)O)c3)C2=O)cc1OC", "activity, negative = inhibition": "-17.4% [at 102 µM] (inactive)"},
      {"smiles": "COC(=O)c1ccccc1NC(=O)c1cc(-c2ccccc2O)no1", "activity, negative = inhibition": "-36.7% (inactive)"},
      {"smiles": "O=C(NC(=O)c1ccccc1)NC(=O)c1ccccc1", "activity, negative = inhibition": "-6.69% (inactive)"},
      {"smiles": "COc1ccc(NC(=O)c2ccc3oc(=O)c(S(=O)(=O)c4ccc(F)cc4)cc3c2)c(OC)c1", "activity, negative = inhibition": "-2.82% (inactive)"},
      {"smiles": "COc1ccc(OCCn2ccnc2C)cc1", "Potency": "8.91 µM (active)"},
      {"smiles": "Cc1ccc(OCC(=O)Nc2ccc(OCc3cc(=O)n4c(C)csc4n3)cc2)cc1C", "activity, negative = inhibition": "29% (inactive)"},
      {"smiles": "COc1ccccc1OCc1nc2ccccc2s1", "activity, negative = inhibition": "17.1% [at 12.7 µM] (inactive)"},
      {"smiles": "Cc1ccc(S(=O)(=O)N(CC(=O)NCc2ccco2)c2ccccc2C)cc1", "activity, negative = inhibition": "-17.8% [at 102 µM] (inactive)"},
      {"smiles": "CO[C@H]1[C@@H]2C=CO[C@@H](O[C@H]3O[C@@H](CO)[C@H](O)[C@@H](O)[C@@H]3O)[C@@H]2[C@@]2(CO)O[C@@H]12", "activity, negative = inhibition": "-4.51% [at 2.33 µM] (inactive)"},
      {"smiles": "O=[N+]([O-])c1ccc(N2CCSCC2)cc1O", "activity, negative = inhibition": "-49.1% [at 102 µM] (inactive)"},
      {"smiles": "O=C(NC1CC1)c1ccc2c(c1)NC(=O)c1ccccc1S2", "activity, negative = inhibition": "-14.9% [at 102 µM] (inactive)"},
      {"smiles": "O=C(/C=C/c1ccc(Cl)cc1)Nc1ccc(S(=O)(=O)Nc2ncccn2)cc1", "activity, negative = inhibition": "0.147% [at 102 µM] (inactive)"},
      {"smiles": "Cc1nc(C)c(C(=O)Nc2cccc(C)c2C)o1", "Potency": "44.7 µM (active)"},
      {"smiles": "COc1cccc(-c2n[nH]c3c2C(c2cccc(O)c2)N(C)C3=O)c1", "note": "(stereo not drawn)", "activity, negative = inhibition": "-9.01% (inactive)"},
      {"smiles": "CCc1nnc(NC(=O)c2c(O)c3c([nH]c2=O)CCCC3)s1", "activity, negative = inhibition": "27.8% (inactive)"},
      {"smiles": "CCc1ccc(Nc2n[n+](-c3ccccc3)c(-c3cccc(Cl)c3Cl)s2)cc1", "activity, negative = inhibition": "10.7% [at 2.33 µM] (inactive)"},
      {"smiles": "COc1ccc(CNC(=O)Cn2nnc(-c3ccc(S(C)(=O)=O)cc3)n2)cc1", "activity, negative = inhibition": "-16.3% (inactive)"},
      {"smiles": "CCC(c1nnnn1C1CCCC1)N1CCN(C(=O)c2ccco2)CC1", "note": "(stereo not drawn)", "Potency": "17.8 µM (active)"},
      {"smiles": "Cc1cc(S(=O)(=O)NC2CCCC2)ccc1-n1cnnn1", "activity, negative = inhibition": "17.9% (inactive)"},
      {"smiles": "COc1ccccc1N1CCN(CCN2C(=O)c3ccccc3C(C)(C)C2=O)CC1", "activity, negative = inhibition": "4.6% (inactive)"},
      {"smiles": "O=C(CCS(=O)(=O)c1ccc2c(c1)NC(=O)CO2)Nc1cccc(C(F)(F)F)c1", "activity, negative = inhibition": "-1.15% (inactive)"},
      {"smiles": "O=C(CN1CCN(Cc2ccccc2)CC1)NC(c1ccccc1)c1ccccc1", "activity, negative = inhibition": "-128% (inactive)"},
      {"smiles": "O=C(c1ccco1)N1CCN(C(=O)c2cc(-c3ccccc3F)no2)CC1", "activity, negative = inhibition": "-5.83% [at 102 µM] (inactive)"},
      {"smiles": "O=C(c1cc(-c2ccco2)nc2ccccc12)N(Cc1nnc(-c2ccc(Cl)cc2)o1)C1CC1", "Potency": "5.01 µM (active)"},
      {"smiles": "COc1ccc(C(=O)NCC(c2ccco2)N2CCc3ccccc32)cc1OC", "note": "(stereo not drawn)", "activity, negative = inhibition": "-2.6% [at 0.501 µM] (inactive)"},
      {"smiles": "Cc1cccc(NC(=O)c2nnn(CC(=O)Nc3ccc(C(C)C)cc3)c2N)c1C", "activity, negative = inhibition": "8.78% (inactive)"},
      {"smiles": "CCOc1ccc(NC(=O)CN(C)C(=O)Cn2c(=O)cnc3ccccc32)cc1OCC", "activity, negative = inhibition": "19.7% (inactive)"},
      {"smiles": "COc1ccc(CC(=O)N/N=C(\\C)c2ccccn2)cc1", "activity, negative = inhibition": "-5.58% (inactive)"},
      {"smiles": "COc1ccc2c(c1)[C@H]1[C@H](CO2)[C@H](c2ccccc2)[C@]2(C)C(=O)Nc3cc(F)c(F)cc3C(=O)N12", "activity, negative = inhibition": "5.78% [at 2.33 µM] (inactive)"},
      {"smiles": "CC(C)C(=O)N1CCN(CCN=CC2=C(O)CC(c3ccco3)CC2=O)CC1", "note": "(stereo not drawn)", "Potency": "50.1 µM (active)"},
      {"smiles": "O=C(Nc1ccc2c(c1)OCO2)c1cc(-c2cccc(Cl)c2)on1", "activity, negative = inhibition": "-27.1% (inactive)"},
      {"smiles": "O=C(Cc1c(O)c2ccccc2[nH]c1=O)NCc1ccccc1", "activity, negative = inhibition": "1.62% (inactive)"},
      {"smiles": "O=C(Nc1cccc(S(=O)(=O)N2CCCCC2)c1)c1ccc2c(c1)OCO2", "Potency": "1 µM (active)"},
      {"smiles": "Cn1c(CC2Sc3ccccc3NC2=O)nnc1SCC(=O)c1ccc(Cl)cc1", "note": "(stereo not drawn)", "Potency": "14.1 µM (active)"}
    ]}
  ]
}
